Article PMC7862700, “An all-to-all approach to the identification of sequence-specific readers for epigenetic DNA modifications on cytosine”

Columns and labels:
Test in all cases: DAPPL (digital affinity profiling via proximity ligation, sequencing); 10 mM Tris-HCl pH 7.5, 50 mM NaCl, 1 mM DTT, 4% glycerol, room temperature, 30 min; GST-TFs on glutathione beads, 16-mer random dsDNA library, 0.1% formaldehyde crosslink after washing; high values mean tight binding
Details in all cases: protein: recombinant; tags: N-terminal GST; dsDNA, one strand shown
FLI1 = molecular target: T1, FLI1 (Homo sapiens, UniProt Q01543 1-452)
T1 sequence: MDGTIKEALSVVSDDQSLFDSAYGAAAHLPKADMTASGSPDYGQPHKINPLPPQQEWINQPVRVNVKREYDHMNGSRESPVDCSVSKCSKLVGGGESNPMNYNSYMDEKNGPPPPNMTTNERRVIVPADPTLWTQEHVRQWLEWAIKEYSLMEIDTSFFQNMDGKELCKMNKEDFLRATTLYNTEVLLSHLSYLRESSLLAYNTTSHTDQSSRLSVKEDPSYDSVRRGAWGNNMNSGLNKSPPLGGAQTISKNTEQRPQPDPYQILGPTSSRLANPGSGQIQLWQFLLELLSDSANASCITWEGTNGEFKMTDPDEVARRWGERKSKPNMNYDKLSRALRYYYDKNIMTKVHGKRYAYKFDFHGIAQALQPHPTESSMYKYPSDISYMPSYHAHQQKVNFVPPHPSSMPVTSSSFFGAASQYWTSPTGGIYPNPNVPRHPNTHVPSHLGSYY
Outline: (§1)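 Binding signal is defined as a hexamer's read frequency for one factor over its frequency for the tag-only sample. To obtain reads, GST-fused human transcription factors were expressed in yeast, captured on glutathione beads, barcoded with DNA and pooled with that sample. Pools met 200 nmole of a 16-mer random double-stranded DNA library in Tris/NaCl/DTT/glycerol buffer for 30 min at room temperature before washing, 0.1% formaldehyde crosslinking, proximity ligation (BsaI/T4 ligase, 1 h, 37 °C), PCR and Illumina NextSeq500 sequencing.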

ELK1 = molecular target: T2, ELK1 (Homo sapiens, UniProt P19419 1-428)
T2 sequence: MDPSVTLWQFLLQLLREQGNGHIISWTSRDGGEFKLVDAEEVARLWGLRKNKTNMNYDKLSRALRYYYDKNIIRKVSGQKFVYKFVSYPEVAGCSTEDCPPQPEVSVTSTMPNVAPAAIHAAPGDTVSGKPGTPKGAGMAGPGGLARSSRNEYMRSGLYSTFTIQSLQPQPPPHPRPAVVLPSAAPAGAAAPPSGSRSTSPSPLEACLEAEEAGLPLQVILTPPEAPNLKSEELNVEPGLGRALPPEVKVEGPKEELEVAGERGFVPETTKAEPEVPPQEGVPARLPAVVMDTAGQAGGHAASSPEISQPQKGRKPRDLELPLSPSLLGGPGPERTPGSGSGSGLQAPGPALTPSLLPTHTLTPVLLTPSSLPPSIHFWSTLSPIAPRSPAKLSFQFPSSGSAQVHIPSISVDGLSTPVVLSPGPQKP
Outline: as §1

GABPA = molecular target: T3, GABPA (Homo sapiens, UniProt Q06546 1-454)
T3 sequence: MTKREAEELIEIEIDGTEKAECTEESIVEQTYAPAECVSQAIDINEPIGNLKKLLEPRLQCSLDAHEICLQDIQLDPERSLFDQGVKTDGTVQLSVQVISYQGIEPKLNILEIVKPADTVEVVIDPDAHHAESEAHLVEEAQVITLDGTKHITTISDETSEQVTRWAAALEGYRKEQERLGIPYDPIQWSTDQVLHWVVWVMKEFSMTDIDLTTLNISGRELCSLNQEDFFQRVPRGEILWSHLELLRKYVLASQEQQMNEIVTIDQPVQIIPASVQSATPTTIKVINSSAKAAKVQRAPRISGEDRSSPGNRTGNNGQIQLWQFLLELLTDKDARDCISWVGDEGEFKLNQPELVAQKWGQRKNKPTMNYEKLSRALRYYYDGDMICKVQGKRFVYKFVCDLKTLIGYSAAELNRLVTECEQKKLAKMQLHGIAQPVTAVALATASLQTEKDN
Outline: as §1

ERG = molecular target: T4, ERG (Homo sapiens, UniProt P11308 1-479)
T4 sequence: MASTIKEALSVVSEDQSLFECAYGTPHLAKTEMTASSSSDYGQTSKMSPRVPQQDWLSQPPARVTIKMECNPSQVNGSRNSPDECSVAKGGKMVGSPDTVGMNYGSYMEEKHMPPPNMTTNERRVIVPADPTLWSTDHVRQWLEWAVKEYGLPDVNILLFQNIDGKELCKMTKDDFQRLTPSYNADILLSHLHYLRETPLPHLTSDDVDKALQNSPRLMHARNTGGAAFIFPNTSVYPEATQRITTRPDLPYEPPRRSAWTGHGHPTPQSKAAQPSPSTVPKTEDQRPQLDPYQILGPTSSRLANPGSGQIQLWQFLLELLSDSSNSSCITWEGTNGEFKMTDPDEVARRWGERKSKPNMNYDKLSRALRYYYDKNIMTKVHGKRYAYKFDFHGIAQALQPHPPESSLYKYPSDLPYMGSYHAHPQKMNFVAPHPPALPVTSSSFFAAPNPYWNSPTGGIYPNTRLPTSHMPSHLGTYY
Outline: as §1

ELF1 = ELF1 (Homo sapiens, UniProt P32519 1-619)
Outline: as §1

EHF = molecular target: T5, EHF (Homo sapiens, UniProt Q9NZC4 1-300)
T5 sequence: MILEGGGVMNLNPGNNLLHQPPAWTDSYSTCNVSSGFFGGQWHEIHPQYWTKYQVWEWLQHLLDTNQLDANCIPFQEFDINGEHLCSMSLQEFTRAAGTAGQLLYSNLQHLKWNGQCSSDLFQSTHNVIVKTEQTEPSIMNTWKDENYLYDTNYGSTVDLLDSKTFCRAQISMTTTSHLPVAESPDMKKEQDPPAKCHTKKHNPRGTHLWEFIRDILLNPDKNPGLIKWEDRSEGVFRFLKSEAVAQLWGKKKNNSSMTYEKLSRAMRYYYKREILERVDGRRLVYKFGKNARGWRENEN
Outline: as §1

SPI1 = SPI1 (Homo sapiens, UniProt P17947 1-270)
Outline: as §1

SPIB = SPIB (Homo sapiens, UniProt Q01892 1-262)
Outline: as §1

ELK3 = molecular target: T6, ELK3 (Homo sapiens, UniProt P41970 1-407)
T6 sequence: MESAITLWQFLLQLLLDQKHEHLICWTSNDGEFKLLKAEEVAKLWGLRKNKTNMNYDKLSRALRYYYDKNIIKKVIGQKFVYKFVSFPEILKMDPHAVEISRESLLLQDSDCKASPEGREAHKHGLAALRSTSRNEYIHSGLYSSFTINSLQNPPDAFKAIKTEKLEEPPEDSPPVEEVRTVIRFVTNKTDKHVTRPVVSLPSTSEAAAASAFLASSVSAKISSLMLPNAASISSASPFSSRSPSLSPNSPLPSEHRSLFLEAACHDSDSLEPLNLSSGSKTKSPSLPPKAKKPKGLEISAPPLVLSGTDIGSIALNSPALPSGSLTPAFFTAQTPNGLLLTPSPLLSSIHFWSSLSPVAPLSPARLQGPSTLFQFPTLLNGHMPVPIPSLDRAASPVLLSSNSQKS
Outline: as §1

FEV = molecular target: T7, FEV (Homo sapiens, UniProt Q99581 1-238)
T7 sequence: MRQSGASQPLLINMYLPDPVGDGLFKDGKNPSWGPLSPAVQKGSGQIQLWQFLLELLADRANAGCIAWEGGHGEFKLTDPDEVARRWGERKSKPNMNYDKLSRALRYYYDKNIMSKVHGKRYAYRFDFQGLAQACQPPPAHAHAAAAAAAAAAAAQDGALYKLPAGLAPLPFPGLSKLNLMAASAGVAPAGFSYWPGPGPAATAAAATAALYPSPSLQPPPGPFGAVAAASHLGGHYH
Outline: as §1

ETV5 = ETV5 (Homo sapiens, UniProt P41161 1-510)
Outline: as §1

SPIC = molecular target: T8, SPIC (Homo sapiens, UniProt Q8N5J4 1-248)
T8 sequence: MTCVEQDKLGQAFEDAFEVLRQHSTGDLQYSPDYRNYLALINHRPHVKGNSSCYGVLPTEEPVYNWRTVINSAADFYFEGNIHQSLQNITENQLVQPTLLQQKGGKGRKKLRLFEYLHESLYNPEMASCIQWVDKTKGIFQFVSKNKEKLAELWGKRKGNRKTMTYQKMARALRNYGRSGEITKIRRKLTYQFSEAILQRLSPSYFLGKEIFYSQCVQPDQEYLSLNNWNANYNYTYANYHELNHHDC
Outline: as §1

ELF4 = ELF4 (Homo sapiens, UniProt Q99607 1-663)
Outline: as §1

ETV1 = ETV1 (Homo sapiens, UniProt P50549 1-477)
Outline: as §1

ERF = molecular target: T9, ERF (Homo sapiens, UniProt P50548 1-548)
T9 sequence: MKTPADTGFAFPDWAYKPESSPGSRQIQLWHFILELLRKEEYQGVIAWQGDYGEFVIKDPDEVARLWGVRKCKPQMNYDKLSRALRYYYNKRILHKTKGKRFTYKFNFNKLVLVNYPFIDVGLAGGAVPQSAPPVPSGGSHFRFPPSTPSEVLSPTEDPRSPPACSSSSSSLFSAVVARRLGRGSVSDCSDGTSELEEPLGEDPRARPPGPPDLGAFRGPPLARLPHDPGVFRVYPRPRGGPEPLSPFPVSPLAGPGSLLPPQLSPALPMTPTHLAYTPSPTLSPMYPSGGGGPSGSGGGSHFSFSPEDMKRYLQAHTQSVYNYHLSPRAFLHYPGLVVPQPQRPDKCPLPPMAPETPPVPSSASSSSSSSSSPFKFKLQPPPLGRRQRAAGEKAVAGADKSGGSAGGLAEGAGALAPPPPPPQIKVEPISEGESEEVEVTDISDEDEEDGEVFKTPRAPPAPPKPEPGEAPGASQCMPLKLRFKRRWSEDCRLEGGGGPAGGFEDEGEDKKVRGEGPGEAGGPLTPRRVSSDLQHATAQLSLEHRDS
Outline: as §1

ETV3L = molecular target: T10, ETV3L (Homo sapiens, UniProt Q6ZN32 1-361)
T10 sequence: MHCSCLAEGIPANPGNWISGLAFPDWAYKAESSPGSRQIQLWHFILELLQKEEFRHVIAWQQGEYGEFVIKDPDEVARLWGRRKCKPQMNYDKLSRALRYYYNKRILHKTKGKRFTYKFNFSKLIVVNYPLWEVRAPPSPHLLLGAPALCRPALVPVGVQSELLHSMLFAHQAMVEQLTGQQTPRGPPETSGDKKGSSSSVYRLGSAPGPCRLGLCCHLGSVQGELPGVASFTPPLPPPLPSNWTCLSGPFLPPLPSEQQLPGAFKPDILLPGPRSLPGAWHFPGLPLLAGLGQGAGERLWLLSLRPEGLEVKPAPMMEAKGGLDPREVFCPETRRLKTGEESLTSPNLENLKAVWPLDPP
Outline: as §1

ETS2 = molecular target: T11, ETS2 (Homo sapiens, UniProt P15036 1-469)
T11 sequence: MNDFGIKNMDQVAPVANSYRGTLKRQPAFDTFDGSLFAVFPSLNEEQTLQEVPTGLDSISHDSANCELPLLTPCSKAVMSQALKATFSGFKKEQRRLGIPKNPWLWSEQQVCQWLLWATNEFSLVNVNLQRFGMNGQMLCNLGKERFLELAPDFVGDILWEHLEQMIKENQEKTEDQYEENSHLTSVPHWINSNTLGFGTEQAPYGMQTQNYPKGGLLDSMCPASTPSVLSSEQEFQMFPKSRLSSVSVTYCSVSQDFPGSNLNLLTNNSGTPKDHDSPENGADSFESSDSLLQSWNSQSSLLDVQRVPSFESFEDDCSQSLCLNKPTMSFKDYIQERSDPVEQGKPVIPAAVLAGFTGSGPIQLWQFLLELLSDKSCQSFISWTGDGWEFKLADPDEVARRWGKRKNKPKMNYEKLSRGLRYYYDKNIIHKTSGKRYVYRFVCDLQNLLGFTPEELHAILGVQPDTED
Outline: as §1

SPDEF = molecular target: T12, SPDEF (Homo sapiens, UniProt O95238 1-335)
T12 sequence: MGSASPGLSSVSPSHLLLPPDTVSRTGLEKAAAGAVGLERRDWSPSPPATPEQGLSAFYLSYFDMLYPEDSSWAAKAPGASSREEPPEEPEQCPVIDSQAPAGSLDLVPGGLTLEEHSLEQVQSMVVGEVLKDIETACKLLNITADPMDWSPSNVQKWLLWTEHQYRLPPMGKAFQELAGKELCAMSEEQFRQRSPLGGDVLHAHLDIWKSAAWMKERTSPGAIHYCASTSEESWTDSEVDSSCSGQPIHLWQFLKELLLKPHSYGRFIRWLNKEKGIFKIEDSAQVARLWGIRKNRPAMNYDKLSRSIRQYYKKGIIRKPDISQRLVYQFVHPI
Outline: as §1

ETV3 = molecular target: T13, ETV3 (Homo sapiens, UniProt P41162-2 1-143)
T13 sequence: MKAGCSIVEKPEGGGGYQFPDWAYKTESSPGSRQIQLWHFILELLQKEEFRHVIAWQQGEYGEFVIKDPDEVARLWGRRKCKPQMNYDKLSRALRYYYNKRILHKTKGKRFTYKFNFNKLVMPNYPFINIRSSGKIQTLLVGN
Outline: as §1

ETV6 = ETV6 (Homo sapiens, UniProt P41212 1-452)
Outline: as §1

SPIB, sequence (Q01892 whole entry): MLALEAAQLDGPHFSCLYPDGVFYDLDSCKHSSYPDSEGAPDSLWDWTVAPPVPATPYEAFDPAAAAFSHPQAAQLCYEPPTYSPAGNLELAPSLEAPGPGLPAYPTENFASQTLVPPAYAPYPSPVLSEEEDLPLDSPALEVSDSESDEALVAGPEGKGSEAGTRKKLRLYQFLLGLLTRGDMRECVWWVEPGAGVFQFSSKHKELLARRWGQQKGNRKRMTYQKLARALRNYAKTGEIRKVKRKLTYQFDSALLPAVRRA
ETV6, sequence (P41212 whole entry): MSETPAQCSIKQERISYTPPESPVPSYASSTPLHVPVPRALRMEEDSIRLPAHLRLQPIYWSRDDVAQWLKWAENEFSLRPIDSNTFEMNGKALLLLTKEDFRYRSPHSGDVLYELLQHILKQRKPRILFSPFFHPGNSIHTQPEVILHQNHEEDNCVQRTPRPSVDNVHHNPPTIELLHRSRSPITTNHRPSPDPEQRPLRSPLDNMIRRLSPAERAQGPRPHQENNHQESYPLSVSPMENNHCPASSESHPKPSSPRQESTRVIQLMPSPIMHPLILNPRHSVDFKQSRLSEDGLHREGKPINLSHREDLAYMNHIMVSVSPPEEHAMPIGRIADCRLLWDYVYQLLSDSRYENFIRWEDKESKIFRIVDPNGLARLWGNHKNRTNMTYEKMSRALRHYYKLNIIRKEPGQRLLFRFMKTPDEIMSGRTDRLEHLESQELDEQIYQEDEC
ELF4, sequence (Q99607 whole entry): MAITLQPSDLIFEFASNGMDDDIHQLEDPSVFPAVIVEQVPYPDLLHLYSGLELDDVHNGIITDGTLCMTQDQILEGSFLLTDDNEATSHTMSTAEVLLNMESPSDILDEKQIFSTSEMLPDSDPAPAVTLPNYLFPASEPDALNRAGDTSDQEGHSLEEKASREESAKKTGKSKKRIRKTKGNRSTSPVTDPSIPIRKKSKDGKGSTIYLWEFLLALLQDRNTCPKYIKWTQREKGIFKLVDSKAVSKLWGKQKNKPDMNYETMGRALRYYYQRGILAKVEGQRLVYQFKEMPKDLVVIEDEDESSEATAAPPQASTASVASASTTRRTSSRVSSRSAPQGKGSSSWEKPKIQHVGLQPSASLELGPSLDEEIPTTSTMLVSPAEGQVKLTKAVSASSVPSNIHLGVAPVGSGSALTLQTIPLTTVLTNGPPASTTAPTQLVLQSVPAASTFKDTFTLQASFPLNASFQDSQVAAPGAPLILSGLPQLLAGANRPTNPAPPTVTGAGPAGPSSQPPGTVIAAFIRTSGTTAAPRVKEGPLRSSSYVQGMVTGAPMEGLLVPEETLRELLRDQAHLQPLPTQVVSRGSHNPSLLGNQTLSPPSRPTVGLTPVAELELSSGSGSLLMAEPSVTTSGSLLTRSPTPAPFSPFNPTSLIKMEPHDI
ETV5, sequence (P41161 whole entry): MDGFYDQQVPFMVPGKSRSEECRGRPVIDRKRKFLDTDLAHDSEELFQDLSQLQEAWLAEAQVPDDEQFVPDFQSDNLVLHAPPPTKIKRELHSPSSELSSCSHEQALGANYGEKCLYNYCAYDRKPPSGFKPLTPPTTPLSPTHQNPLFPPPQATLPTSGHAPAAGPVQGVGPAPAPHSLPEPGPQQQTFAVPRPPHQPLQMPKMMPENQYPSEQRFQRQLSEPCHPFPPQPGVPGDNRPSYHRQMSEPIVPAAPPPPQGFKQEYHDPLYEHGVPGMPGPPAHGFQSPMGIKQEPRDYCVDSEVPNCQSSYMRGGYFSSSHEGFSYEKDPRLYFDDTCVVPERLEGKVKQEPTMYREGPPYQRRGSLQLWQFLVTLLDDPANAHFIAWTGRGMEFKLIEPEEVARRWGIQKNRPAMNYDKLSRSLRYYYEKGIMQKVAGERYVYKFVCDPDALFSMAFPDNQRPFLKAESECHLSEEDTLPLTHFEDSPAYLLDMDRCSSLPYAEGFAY
ETV1, sequence (P50549 whole entry): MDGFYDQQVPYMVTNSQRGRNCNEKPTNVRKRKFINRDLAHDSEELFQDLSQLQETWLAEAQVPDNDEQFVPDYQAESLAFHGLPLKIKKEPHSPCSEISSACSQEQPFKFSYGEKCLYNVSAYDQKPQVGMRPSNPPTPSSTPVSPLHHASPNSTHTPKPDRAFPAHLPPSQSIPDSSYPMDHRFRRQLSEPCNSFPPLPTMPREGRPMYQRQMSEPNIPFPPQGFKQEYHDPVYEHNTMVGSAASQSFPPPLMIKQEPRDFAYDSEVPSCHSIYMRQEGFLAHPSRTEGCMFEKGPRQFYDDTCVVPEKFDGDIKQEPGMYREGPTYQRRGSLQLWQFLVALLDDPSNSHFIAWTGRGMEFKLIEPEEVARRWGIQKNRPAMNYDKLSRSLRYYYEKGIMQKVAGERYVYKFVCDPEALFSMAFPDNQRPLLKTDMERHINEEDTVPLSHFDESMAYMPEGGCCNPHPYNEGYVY
ELF1, sequence (P32519 whole entry): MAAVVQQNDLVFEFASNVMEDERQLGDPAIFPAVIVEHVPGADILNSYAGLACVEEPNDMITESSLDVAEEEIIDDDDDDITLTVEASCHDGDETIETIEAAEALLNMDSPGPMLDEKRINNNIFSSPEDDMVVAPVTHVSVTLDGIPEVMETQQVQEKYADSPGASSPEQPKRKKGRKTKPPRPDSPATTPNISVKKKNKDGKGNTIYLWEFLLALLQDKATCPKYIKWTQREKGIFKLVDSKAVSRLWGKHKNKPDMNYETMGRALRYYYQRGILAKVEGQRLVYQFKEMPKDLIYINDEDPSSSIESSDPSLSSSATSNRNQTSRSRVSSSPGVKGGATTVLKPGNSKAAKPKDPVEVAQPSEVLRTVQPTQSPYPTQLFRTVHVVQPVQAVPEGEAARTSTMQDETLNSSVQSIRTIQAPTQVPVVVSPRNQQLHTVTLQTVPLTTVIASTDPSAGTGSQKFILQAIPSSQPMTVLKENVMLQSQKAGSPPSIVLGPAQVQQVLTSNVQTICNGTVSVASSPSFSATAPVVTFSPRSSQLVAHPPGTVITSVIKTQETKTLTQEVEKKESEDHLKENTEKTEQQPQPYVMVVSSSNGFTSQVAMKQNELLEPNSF

Sequence: GTCTAC
- binding signal (FLI1): 1.09 fold enrichment (6-mer frequency, TF over GST control)
- binding signal (ELK1): 1.08 fold enrichment (6-mer frequency, TF over GST control)
- binding signal (GABPA): 1.08 fold enrichment (6-mer frequency, TF over GST control)
- binding signal (ERG): 1.05 fold enrichment (6-mer frequency, TF over GST control)
- binding signal (ELF1): 1.05 fold enrichment (6-mer frequency, TF over GST control)
- binding signal (EHF): 1.16 fold enrichment (6-mer frequency, TF over GST control)
- binding signal (SPI1): 1.12 fold enrichment (6-mer frequency, TF over GST control)
- binding signal (SPIB): 1.03 fold enrichment (6-mer frequency, TF over GST control)
- binding signal (ELK3): 1.06 fold enrichment (6-mer frequency, TF over GST control)
- binding signal (FEV): 1.08 fold enrichment (6-mer frequency, TF over GST control)
- binding signal (ETV5): 1.11 fold enrichment (6-mer frequency, TF over GST control)
- binding signal (SPIC): 1.1 fold enrichment (6-mer frequency, TF over GST control)
- binding signal (ELF4): 1.09 fold enrichment (6-mer frequency, TF over GST control)
- binding signal (ETV1): 1.19 fold enrichment (6-mer frequency, TF over GST control)
- binding signal (ERF): 1.07 fold enrichment (6-mer frequency, TF over GST control)
- binding signal (ETV3L): 1.26 fold enrichment (6-mer frequency, TF over GST control)
- binding signal (ETS2): 1.13 fold enrichment (6-mer frequency, TF over GST control)
- binding signal (SPDEF): 1.11 fold enrichment (6-mer frequency, TF over GST control)
- binding signal (ETV3): 1.06 fold enrichment (6-mer frequency, TF over GST control)
- binding signal (ETV6): 1 fold enrichment (6-mer frequency, TF over GST control)
